Rows were chosen to be rich in hits. Some 8.8% of all compounds tested hit in one or more screens of this group.
HT1080 IDH1KD tx – qHTS for induction of synthetic lethality in tumor cells producing 2HG: qHTS for the HT-1080-IDH1KD cell line; HT-1080 IDH1 knockdown viability, ATP luminescence, 48 h; Potency, µM (highest dose often 46.1 µM), for inactives: at the highest dose activity, negative = toxicity, most hits filed as cytotoxic; actives 2% (n = 360,000); AID 686971, 2013;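 further: potency means the concentration at half of the fitted maximal effect; 0% = DMSO wells and -100% = cell-free medium wells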
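Luminescent ATP read-out (CellTiter-Glo, 10 min at room temperature) after 48 h compound exposure at 37 °C gave viability of IDH1-knockdown HT-1080 cells. Activity was normalised to DMSO and cell-free wells, then fitted as concentration-response curves.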
KB-3-1 cytotox – qHTS assay for MDR1-selective chemotherapeutics: Primary screen using the parental adenocarcinoma cell KB-3-1. KB-3-1 viability, CellTiter-Glo ATP luminescence, 72 h. Potency, µM (highest dose often 46.1 µM), usual class: cytotoxic. actives 1.4% (n = 400,000). AID 1347075, 2019; further: potency means the concentration at half of the fitted maximal effect; nearly all actives have a fitted effect of over 60% in size
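KB-3-1 parental drug-naive adenocarcinoma cells in DMEM/10% FBS, incubated 72 h at 37 C with pin-transferred compounds across a concentration series. Viability by CellTiter-Glo luminescence; concentration-response curves fitted after normalization.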
IL-1B inflam inh – qHTS for Inhibitors of Inflammasome Signaling: IL-1-beta AlphaLISA Primary Screen; THP-1 LPS/ATP IL-1B secretion, AlphaLISA, 16 h; stronger effect = lower value; activity change, % at 57.5 µM; actives 4.7% (n = 360,000); in the data active means activity change below about -50%; inconclusive means mostly about -30% to -49%
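THP-1 cells pretreated 1 hr with compounds (up to 57.5 uM final), then stimulated with LPS (250 ng/mL final) plus ATP (1.25 mM final); secreted IL-1B measured by AlphaLISA after 16 hr, decreased signal indicating inhibition.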
HT1080NT lethal – qHTS for induction of synthetic lethality in tumor cells producing 2HG: qHTS for the HT-1080-NT fibrosarcoma cell line; HT-1080-NT fibrosarcoma viability, CellTiter-Glo ATP luminescence, 48 h; Potency, µM (titrated, usually from 46.1 µM), without a hit: at the top dose activity, negative = less viability, usual class: cytotoxic; actives 1.6% (n = 360,000);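 further: NT is the 2HG producing partner of a matched IDH1 knockdown line; potency means the concentration at half of the fitted maximal effect; 0% = DMSO-treated cells and -100% = media-only wells without cells; nearly all actives have a fitted effect of over 55% in size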
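Viability by CellTiter-Glo luminescence after 48 h compound exposure at 37C of HT-1080-NT cells (750/well, RPMI, 5% FBS). % activity scaled between DMSO wells and medium-only wells, then curve-fitted and categorized by curve class.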
KB-V1 cytotox – qHTS assay for MDR1-selective chemotherapeutics: Primary screen using the drug-selected MDR subline cells KB-V1 | KB-V1 MDR cells viability, CellTiter-Glo, 72 h | Potency, µM (titrated, usually from 46.1 µM), actives largely listed as cytotoxic | actives 3.4% (n = 400,000); further: potency means the concentration at half of the fitted maximal effect; nearly all actives have a fitted effect of over 60% in size
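qHTS viability screen in drug-selected KB-V1 MDR cells: 72 h compound treatment at 37 degrees C, ATP luminescence end point.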
* marks the source's active call; other numbers are inactive results; i = inactive; ? = inconclusive; · = not tested or not shown; [ ] = remark or other dose. Unless noted, the call rests on the fitted dose curve; in most records, active means well fitted curve in the direction sought with a large enough effect; inconclusive means small, poorly fitted or top-dose-only effect, or another doubt; inactive means no such curve, though single readings can be large; an effect the other way counts as inactive or inconclusive. Unless noted, on the % scale 0 is the no-effect control and ±100 the full control effect.

SMILES | HT1080 IDH1KD tx | KB-3-1 cytotox | IL-1B inflam inh | HT1080NT lethal | KB-V1 cytotox
COC(=O)c1c(-c2ccncc2)csc1NC(=O)c1ccoc1C | 21% | ? | ? | 17% | 6.5µM*
O=C(C[n+]1ccccc1)N/N=C/c1ccc(Cl)c(Cl)c1 | 2% | i | -8 | -1% | i
COc1ccc(C(=O)c2ccc3oc(-c4ccc(OC)cc4)c(C#CCCO)c3c2)cc1 | 4% | i | 22 | 7% | i
COc1ccc(NC(=O)CN2CCN(S(=O)(=O)c3ccc(Cl)cc3)CC2)cc1 | -10% | i | 0 | 7% | 16µM*
O=C(NCC(=O)N1CCN(c2ccccc2)CC1)c1ccc(Br)o1 | 4% | · | -2 | 6% | ·
Cc1ccc(S(=O)(=O)Nc2cc3c(cc2N2CCOCC2)n(C)c(=O)c(=O)n3C)cc1 | 5% | i | -10 | 0% | i
N#CCCn1cc(/C=N/O)c(-c2ccccc2)n1 | -22% | i | -5 | -1%[9.24 µM] | i
COc1ccc(/C=C/c2ccc3ccccc3[n+]2C)c(OC)c1OC | · | ? | · | · | i
COCCCn1c(SCc2ccc(OC)cc2)nc2cc(OC)c(OC)cc2c1=N | 3% | i | 42 | -4% | i
Oc1ccc(Br)cc1/C=N/n1cnc2ccccc21 | ? | i | 26 | -15% | 15µM*
Cc1ccc(S(=O)(=O)c2c(CO)c(-c3ccccc3)nn2C)cc1 | -24% | ? | 25 | -13% | 15µM*
COc1ccc(CN(C)S(=O)(=O)c2c(C)noc2C)cc1OC | -1% | i | 34 | -5% | 18µM*
CN(Cc1ccccc1)C(=O)C(C(=O)c1ccc(F)cc1)n1cc(Cl)ccc1=O (stereo not given) | 1% | i | 19 | 8% | ?
O=C(NNc1ccnc2cc(Cl)ccc12)C1CCCCC1 | ? | 5.8µM* | -9 | 3.7µM* | ?
COc1cc(/C=N/Nc2nc3ccccc3[nH]2)cc(OC)c1O | ? | i | -99* | -30% | i
Cn1cc(Cl)c(C(=O)Nc2nc3ccccc3s2)n1 | ? | i | -4 | ? | 18µM*
O=C(N/N=C/c1ccc(O)cc1)c1cccc(C(F)(F)F)c1 | -11% | i | -8 | -13% | ?
CC1CCc2nc3ncn(Cc4ccc(Cl)cc4)c(=O)c3cc2C1 (stereo not given) | · | i | · | · | i
CC(=O)Nc1ccc(-c2ccnc3c2CC(C(=O)NCC2CC2)O3)cc1 (stereo not given) | 16µM* | ? | 27 | ? | i
Cc1cc(C)c(S(=O)(=O)Nc2ccc(O)cc2)c(C)c1 | -1% | i | -2 | -10% | ?
C[n+]1c2n(c3ccccc31)N=C(c1ccc(Br)cc1)CS2 | 13µM* | ? | -89* | ? | i
O=C(CCS(=O)(=O)Cc1ccccc1)Nc1nc2c(s1)CCCC2 | 8.9µM* | ? | 58 | ? | ?
CCOC(=O)N1CCC(N2CCN(c3cc(C)ccc3C)CC2)CC1 | -28% | i | -7 | 2% | 23µM*
O=S(=O)(Nc1ccc(Cc2ccncc2)cc1)c1ccc(Cl)c(Cl)c1 | ? | ? | -10 | ? | 5.8µM*
CCSc1nnc(NC(=O)C2CCN(C(=O)c3ccco3)CC2)s1 | · | i | · | · | i
SMILES | HT1080 IDH1KD tx | KB-3-1 cytotox | IL-1B inflam inh | HT1080NT lethal | KB-V1 cytotox
CCCC(=O)Nc1cccc(NC(=O)CN2CCN(c3ccccc3OC)CC2)c1 | -16% | i | -13 | -4% | 2.6µM*
COc1ccc(CCCNC(=O)C2(C)Cc3c(-c4ccc5c(c4)OCO5)ccnc3O2)cc1 (stereo not given) | ? | ? | 0 | ? | ?
O=C(Nc1ccc(F)cc1F)C1CCCN(c2ncnc3c2nc2n3CCCCC2)C1 (stereo not given) | -11% | i | -55* | -23% | i
O=C(NC1CCN(Cc2nnnn2CCc2ccccc2)CC1)c1ccccc1F | -6% | i | 31 | 0% | 16µM*
O=C(O)c1cc(=O)[nH]c2ccccc12 | 12% | i | 16 | 10% | i
Cc1ccc(C)c(Cn2c3ccccc3c3cnn(CC(=O)NC(C)c4ccccc4)c(=O)c32)c1 (stereo not given) | · | i | · | · | i
CCOc1ncccc1C(=O)N(CC)CC(=O)NCc1ccc(Cl)cc1 | -1% | i | 16 | 13% | ?
CCOC(=O)Cc1csc(NC(=O)CSc2nc(N)c3c(C)c(C)sc3n2)n1 | -10% | i | 7 | ? | 8.2µM*
C[C@]12C=CC(=O)C=C1CC[C@@H]1[C@@H]2[C@@H](O)C[C@@]2(C)[C@H]1CC[C@]2(O)C(=O)CO | 27% | i | -55* | 48% | i
CCc1ccc2oc(-c3ccc(C)c(NC(=O)Cc4ccccc4)c3)nc2c1 | · | i | · | · | i
N#Cc1nc(-c2ccco2)oc1N1CCN(c2cccc(Cl)c2)CC1 | -5% | ? | -62* | 3% | i
Cc1ccc(S(=O)(=O)c2c(C)nn(C(C)(C)C)c2OC(=O)CC(C)C)cc1 | ? | i | 19 | ? | i
CC1=NNC(=O)C1CCC(=O)N/N=C/C(Br)=C/c1ccccc1 (stereo not given) | 2% | i | 17 | 2% | i
Cc1ccccc1NC1=NC2(CCCC2)N=C(N)N1 | 0% | ? | -4 | 2% | ?
COc1ccc(C2CC(c3ccccc3)n3nc(NC(=O)c4cccs4)nc3N2)cc1 (stereo not given) | -5% | ? | -72* | 0% | ?
CCN1Cc2c(/C=C/c3ccccc3)nc3ccc(OC)cc3c2N(c2cccc(Cl)c2)C1 | ? | ? | -84* | ? | i
Oc1ccc(C[C@H]2CNC(=S)N2CC2CCCN2C[C@H](Cc2ccc(O)cc2)N2C[C@H](Cc3ccccc3)N(CC3CCCCCC3)C2=S)cc1 (stereo not given in full) | -22% | ? | -66* | -11% | i
O=C(CNS(=O)(=O)c1ccc(Br)s1)N1CCN(c2ncccn2)CC1 | 27% | i | 20 | 4% | 21µM*
C=CS(=O)(=O)N(Cc1ccccc1Br)[C@H](CO)Cc1ccccc1 | ? | ? | -108* | ? | ?
O=C(NCCN1CCCCC1)c1ccc(Oc2cc(Cl)cc(Cl)c2)o1 | 26µM* | i | · | ? | ?
COc1ccc(-[n+]2c(C)cc(/C=C3\Sc4ccccc4N3C)cc2C)cc1 | 2.3µM* | ? | -94* | 4.1µM* | ?
O=C1c2sc3nc4ccccc4n3c2C(=O)N1c1ccccc1Cl | -30% | i | ? | -16% | ?
Cc1onc(C(=O)N2C(C)CCCC2C)c1[N+](=O)[O-] (stereo not given) | 7% | i | 25 | 9% | ?
